Bioassay records from PubChem.
The list is not random: actives were taken first. Their share in the collection is about 12%.
JMJD2A Tudor: inhibitors of human JMJD2A Tudor domain | AlphaScreen JMJD2A-Tudor / H3K4me3 peptide binding | Potency, µM (highest dose often 114 µM), usual class: inhibitors | 4.4% of 390,000 active | O75164; also: nearly all actives have a fitted effect of over 50% in size
Target sequence (O75164 whole entry, looked up, the tested form may be a part): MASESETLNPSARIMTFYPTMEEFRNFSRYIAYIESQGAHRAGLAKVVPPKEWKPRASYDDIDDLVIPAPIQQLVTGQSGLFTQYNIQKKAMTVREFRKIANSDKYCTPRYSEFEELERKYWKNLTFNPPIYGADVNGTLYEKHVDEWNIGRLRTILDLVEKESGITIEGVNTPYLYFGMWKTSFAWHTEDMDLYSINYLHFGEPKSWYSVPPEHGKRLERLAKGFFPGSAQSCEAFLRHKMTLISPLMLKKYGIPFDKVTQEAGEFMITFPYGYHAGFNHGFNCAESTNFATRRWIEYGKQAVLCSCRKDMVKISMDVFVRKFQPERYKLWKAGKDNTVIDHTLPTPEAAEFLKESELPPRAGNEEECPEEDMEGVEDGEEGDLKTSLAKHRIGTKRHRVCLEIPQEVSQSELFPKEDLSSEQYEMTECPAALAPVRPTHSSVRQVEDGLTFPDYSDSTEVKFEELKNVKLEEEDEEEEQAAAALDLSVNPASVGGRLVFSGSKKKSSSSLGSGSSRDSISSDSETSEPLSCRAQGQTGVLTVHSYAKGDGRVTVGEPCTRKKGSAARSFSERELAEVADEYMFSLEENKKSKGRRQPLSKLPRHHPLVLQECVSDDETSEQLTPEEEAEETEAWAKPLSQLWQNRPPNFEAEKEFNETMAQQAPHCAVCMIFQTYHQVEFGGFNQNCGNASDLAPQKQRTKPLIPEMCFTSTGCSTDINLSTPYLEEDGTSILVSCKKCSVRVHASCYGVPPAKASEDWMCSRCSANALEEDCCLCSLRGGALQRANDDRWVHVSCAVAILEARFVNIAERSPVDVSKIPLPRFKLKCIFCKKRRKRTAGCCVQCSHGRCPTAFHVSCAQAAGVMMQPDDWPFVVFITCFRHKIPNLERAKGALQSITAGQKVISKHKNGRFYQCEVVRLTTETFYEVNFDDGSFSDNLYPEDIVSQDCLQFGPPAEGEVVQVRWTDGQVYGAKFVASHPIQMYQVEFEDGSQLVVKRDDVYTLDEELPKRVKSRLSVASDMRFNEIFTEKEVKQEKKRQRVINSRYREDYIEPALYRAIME
HP1b chromo inh: inhibitors of HP1-beta chromodomain binding to methylated histone tails; P83916; AlphaScreen HP1-beta / biotin-H3K9me3 peptide binding; Potency, µM (series often up to 114 µM), hits mostly inhibitors; 0.56% of 390,000 active; AID 540317; also: nearly all actives have a fitted effect of over 70% in size
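HP1-beta protein (50 nM final) preincubated 30 min at room temperature with biotinylated H3(1-18)K9me3 peptide (50 nM) in PBS pH 7.4, 0.01% Tween-20, then compound added for 30 min. AlphaScreen streptavidin donor/nickel chelate acceptor beads (10 ug/mL final), 30 min dark, luminescence read.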
G9a block: G9a (human) methyltransferase inhibition. Q96KQ7. G9a H3K9 monomethylation, AlphaScreen, 2 h. Potency, µM (highest dose often 102 µM), most hits filed as inhibitors. 8.8% of 350,000 active; also: nearly all actives have a fitted effect of over 75% in size
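G9a (20 nM) was preincubated 15 min with compound, then reacted 2 h at room temperature with 500 nM biotin-H3K9 peptide and 20 µM SAM. Monomethyl-H3K9 detected by AlphaScreen using anti-H3K9me1 antibody.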
PLK1 PBD inh: blocks phosphopeptide binding to human PLK1 polo-box domain; AID 720504; Potency, µM, usual class: inhibitors; Plk1 PBD binding of FITC phosphopeptide, fluorescence polarization; 2.8% of 360,000 active; also: series mostly up to about 57 µM; nearly all actives have a fitted effect of over 65% in size
BAZ2B block: blocks human BAZ2B | Potency, µM (doses to about 114 µM), usual class: inhibitors | Q9UIF8 | AlphaScreen BAZ2B-H3K14Ac peptide displacement | 4.4% of 360,000 active; also: nearly all actives have a fitted effect of over 60% in size
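Multi-concentration screen (max 110 uM) measuring displacement of acetylated histone H3 peptide from BAZ2B by AlphaScreen, using 50 nM protein, 50 nM peptide and 10 ug/mL streptavidin donor plus Ni-chelate acceptor beads.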
Sfp PPTase inh: Sfp phosphopantetheinyl transferase inhibition; AID 1490; 3.5% of 310,000 active; Potency, µM, actives largely listed as inhibitors; Biochemical Sfp PPTase activity, qHTS; Q9F4F7;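 also: the enzyme is Sfp with the accession as filed and its product quenches rhodamine fluorescence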
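Step 1, compound plus 15 nM Sfp-PPTase, 15 min, room temperature. Step 2, add rhodamine-CoA (5 uM) and BHQ-2-YbbR (12.5 uM). Step 3, read 525/598 nm fluorescence at 0 and 30 min.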
Each line names hits and unclear results; the compound was inactive in the other large screens; ! = not active in a repeat. Calls follow the shape of the dose curve; as a rule, active = well fitted curve in the direction sought with a large enough effect; inconclusive = small, poorly fitted or top-dose-only effect, or another doubt; inactive = no such curve, though single readings can be large; an effect the other way counts as inactive or inconclusive.

C=CCn1c(Cc2cccs2)nnc1SCC(=O)c1ccc(F)cc1	JMJD2A Tudor 56µM, G9a block 40µM
CCOC(=O)Cc1nn(C)c(=O)c2ccccc12	none
OCCN(CCO)Cc1ccc(Br)cc1	JMJD2A Tudor 20µM, G9a block 20µM, BAZ2B block 50µM
CC1(C(=O)O)NCCc2cc(O)c(O)cc21 (stereo unspecified)	G9a block 18µM, Sfp PPTase inh 56µM (no result: JMJD2A Tudor, HP1b chromo inh, PLK1 PBD inh, BAZ2B block)
Cc1cc(C)n2nc(C(=O)N3CCOCC3)nc2n1	none
CN(CCOc1ccc(F)cc1)Cc1ccccc1	JMJD2A Tudor 0.794µM, HP1b chromo inh inconclusive, G9a block 10µM, BAZ2B block 50.1µM
CS(=O)(=O)N1CCN(c2ccccc2[N+](=O)[O-])CC1	none
Cc1ccc(C)c(N2CCN(C(=O)CCS(=O)(=O)c3ccc4c(c3)CCN4C(=O)C3CC3)CC2)c1	none
C=C(C)C1CC[C@]2(CO)CC[C@@]3(C)[C@H](CCC4[C@@]5(C)CCC(O)C(C)(C)C5CC[C@@]43C)C12 (stereo partly specified)	none (no result: JMJD2A Tudor, HP1b chromo inh, G9a block, PLK1 PBD inh, BAZ2B block)
O=S(=O)(c1ccc(NC(=S)N2CCN(c3ccccc3F)CC2)cc1)N1CCOCC1	PLK1 PBD inh 19µM
O=C(NCc1ccco1)c1cc(-c2ccccn2)nc2ccccc12	G9a block 79µM
CC(C)C[C@@H](CC(=O)N[C@@H](CCC(=O)O)CC(=O)O)NC(=O)[C@@H]1CCCC[C@H]1NC(=O)C[C@@H](NC(=O)C[C@H](CO)NC(=O)[C@@H]1CNCC[C@H]1N)C(C)C	none (no result: JMJD2A Tudor, HP1b chromo inh, G9a block, PLK1 PBD inh, BAZ2B block)
Cc1c(C(=O)N(C)C)c2cc(Cl)ccc2n1O	G9a block inconclusive
CC(=O)N(c1ccccc1C)C1CCCC1	none
CCN(CC)S(=O)(=O)c1ccc2c(c1)N(CC(=O)Nc1ccc(F)cc1F)C(=O)C1CCCN21 (stereo unspecified)	none (no result: PLK1 PBD inh, Sfp PPTase inh)
COc1cccc(NC(=O)C(Cc2ccccc2)NS(=O)(=O)c2ccc3c(c2)oc(=O)n3C)c1 (stereo unspecified)	none (no result: PLK1 PBD inh, Sfp PPTase inh)
COc1ccc(CCNC(=O)CCn2c(=O)c3ccccc3n(Cc3cc(C)ccc3C)c2=O)cc1OC	none (no result: PLK1 PBD inh, Sfp PPTase inh)
COc1ccc(C(N)c2nccc3cc(OC)c(OC)cc23)cc1OC (stereo unspecified)	JMJD2A Tudor 56.2µM, BAZ2B block 14.1µM (no result: G9a block)
COCC1CCN(Cc2nc(-c3ccc4c(c3)OCO4)no2)C1 (stereo unspecified)	none
O=C(c1ccco1)N1CCC2(CCN(Cc3ccccc3)CC2)CC1	none (no result: JMJD2A Tudor, HP1b chromo inh, PLK1 PBD inh, BAZ2B block)
CC(=O)NN1C(=O)/C(=C\c2ccccc2)SC1=S	none
O=C(NCC1(c2ccccc2)CCCC1)c1ccco1	none
CCCCn1c(N)c(N(CCC(C)C)C(=O)CSc2nnc3ccccn23)c(=O)[nH]c1=O	none
CCOC(=O)c1nnn(CC(=O)Nc2cc(C)cc(C)c2)c1C(=O)OCC	none (no result: PLK1 PBD inh, Sfp PPTase inh)
COc1ccc(-n2c(CN3CCN(Cc4ccccc4)CC3)nc3ccc([N+](=O)[O-])cc3c2=O)c(OC)c1	BAZ2B block inconclusive
O=C(CCS(=O)(=O)c1cccc2nsnc12)Nc1ccc(F)cc1	G9a block 10µM (no result: PLK1 PBD inh, Sfp PPTase inh)
O=C1CC(N(CCc2ccccc2)C(=S)Nc2cc(Cl)ccc2Cl)C(=O)N1c1c(Cl)cccc1Cl (stereo unspecified)	none (no result: G9a block)
COc1ccc(CNC(=O)Cn2nc(C)c3c(C)n(-c4ccc(C)cc4)nc3c2=O)cc1OC	JMJD2A Tudor 89µM, BAZ2B block 79µM (no result: G9a block)
O=C(CC(c1ccco1)S(=O)(=O)c1ccccc1)c1ccc(F)cc1 (stereo unspecified)	G9a block 3.5µM, Sfp PPTase inh 7.9µM
Cc1ccc(NC(=O)CNCc2cccs2)cc1Br	JMJD2A Tudor 1.3µM, HP1b chromo inh 50µM, G9a block 18µM, BAZ2B block 40µM
COc1ccc(NC(=S)N2CCNC(=O)C2CC(=O)Nc2ccc(C)cc2)cc1 (stereo unspecified)	none
COc1ccc2c(c1)CCN=C2Cc1ccc(OC)c(OC)c1	G9a block 3.98µM
O=C(NNC(=S)Nc1ccc(Cl)cc1)c1ccccc1	G9a block 35µM
CN(C(=O)c1ccccc1F)C(c1ccccc1)c1ccccc1	none
S=C(NCc1ccc2[nH]c3c(c2c1)CCCC3)Nc1ccccc1Cl	JMJD2A Tudor 50µM, HP1b chromo inh inconclusive, G9a block 40µM, BAZ2B block 35µM
Cn1cnnc1SCc1ccccc1	G9a block 1.3µM
